PubChem BioAssay
Records with an inconclusive call do not appear. Activity calls are given as the source filed them.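 Rule for the calls, unless noted: active = normalized viability below 100% at a tested concentration; inactive = the rest.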

Columns and labels:
[1] = viability loss in pontine glioma line – cell-based, SU-DIPG-XXV, MIPE5.0, CellTiter-Glo, qHTS, dose response (AID 1347065; cut-off not given, nearly all actives have AC50 up to about 26 µM;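 note: cells exposed to compound for 48 hours before ATP readout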); conditions: CellTiter-Glo ATP luminescence
[2] = viability loss with induced miR-34 in A549 – imaging, A549 dox-inducible miR-34, nuclei and caspase counts, primary screen (AID 1347080;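 active = compounds whose cell count with miR-34 switched on is under 0.7 times the count with it off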); conditions: A549 miR-34 inducible, Hoechst nuclei count, 48 h
[3] = MELAS cybrid and Rieske KO viability enhancers – cell-based, MELAS cybrids, Rieske KO mouse fibroblasts, CellTiter-Glo, primary screen (AID 1508586;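 active = mean z-score across replicates of 1.96 or higher in either the MELAS or the Rieske mutant cell line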;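 note: z relative to plate mean and SD of compound and empty wells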); conditions: low glucose
[4] = drug combination growth inhibition, ovarian cancer – cell-based, oncology-focused library, rucaparib conditional, profiling panel (AID 1508598); conditions: patient-derived ovarian cancer cells, CellTiter-Glo viability, 144 h, stronger effect = lower value
[5] = JHH-DIPG-1 glioma cell viability, MIPE5.0 library, CellTiter-Glo luminescence, qHTS (AID 1347067; cut-off not given, nearly all actives have AC50 up to about 26 µM;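 note: cells exposed to compound for 48 hours before readout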); conditions: JHH-DIPG-1 glioma viability, CellTiter-Glo ATP luminescence
[6] = growth inhibition of DIPG cells – cell-based, MIPE5.0 library, qHTS (AID 1347068; cut-off not given, nearly all actives have IC50 up to about 30 µM); conditions: SU-DIPG-XXV viability
[7] = stronger effect = lower value, cell number ratio, induced over uninduced
[8] = measured here: relative caspase fold change +Dox/-Dox
[9] = measured here: total cells with miR-34 induction, stronger effect = lower value
[10] = measured here: total cells without miR-34 induction
[11] = MELAS cybrid survival, CellTiter-Glo 48 h, stronger effect = higher value
[12] = Rieske KO mouse fibroblast survival, CellTiter-Glo 72 h

CN1CCN(c2ccc(OC(F)(F)F)c(Nc3ncc4c(n3)-c3c(c(C(N)=O)nn3CCO)CC4)c2)CC1
1120: cell count [2, 9]
0.326: fold change [2, 8]
1140: cell count [2, 10]
inactive: fold change [2, 7] 0.983 | z-score [3, 11] 1.84 | viability ([4]; at 0.000305 µM, OCI-C5x cells, with rucaparib 10 µM, 100% = cells with rucaparib alone) 119% | viability ([4]; at 0.000305 µM, OCI-C5x cells, without rucaparib) 114% | viability ([4]; at 0.00122 µM, OCI-C5x cells, with rucaparib 10 µM, 100% = cells with rucaparib alone) 125% | viability ([4]; at 0.00122 µM, OCI-C5x cells, without rucaparib) 112% | viability ([4]; at 0.00488 µM, OCI-C5x cells, with rucaparib 10 µM, 100% = cells with rucaparib alone) 123% | viability ([4]; at 0.00488 µM, OCI-C5x cells, without rucaparib) 105% | viability ([4]; at 0.0195 µM, OCI-C5x cells, with rucaparib 10 µM, 100% = cells with rucaparib alone) 125%
-0.694: z-score [3, 12]
active: AC50 [1] 0.118 µM | viability ([4]; at 0.000305 µM, OCI-P5x cells, with rucaparib 20 µM, 100% = cells with rucaparib alone) 90% | viability ([4]; at 0.000305 µM, OCI-P5x cells, without rucaparib) 84.5% | viability ([4]; at 0.00122 µM, OCI-P5x cells, with rucaparib 20 µM, 100% = cells with rucaparib alone) 94.4% | viability ([4]; at 0.00122 µM, OCI-P5x cells, without rucaparib) 86.5% | viability ([4]; at 0.00488 µM, OCI-P5x cells, with rucaparib 20 µM, 100% = cells with rucaparib alone) 88.1% | viability ([4]; at 0.00488 µM, OCI-P5x cells, without rucaparib) 58.9% | viability ([4]; at 0.0195 µM, OCI-C5x cells, without rucaparib) 60% | viability ([4]; at 0.0195 µM, OCI-P5x cells, with rucaparib 20 µM, 100% = cells with rucaparib alone) 78.1% | viability ([4]; at 0.0195 µM, OCI-P5x cells, without rucaparib) 20.2% | viability ([4]; at 0.0781 µM, OCI-C5x cells, with rucaparib 10 µM, 100% = cells with rucaparib alone) 67.6% | viability ([4]; at 0.0781 µM, OCI-C5x cells, without rucaparib) 40.8% | viability ([4]; at 0.0781 µM, OCI-P5x cells, with rucaparib 20 µM, 100% = cells with rucaparib alone) 64.7% | viability ([4]; at 0.0781 µM, OCI-P5x cells, without rucaparib) 14.3% | viability ([4]; at 0.313 µM, OCI-C5x cells, with rucaparib 10 µM, 100% = cells with rucaparib alone) 49.1% | viability ([4]; at 0.313 µM, OCI-C5x cells, without rucaparib) 27.6% | viability ([4]; at 0.313 µM, OCI-P5x cells, with rucaparib 20 µM, 100% = cells with rucaparib alone) 70% | viability ([4]; at 0.313 µM, OCI-P5x cells, without rucaparib) 13.1% | viability ([4]; at 1.25 µM, OCI-C5x cells, with rucaparib 10 µM, 100% = cells with rucaparib alone) 37.5% | viability ([4]; at 1.25 µM, OCI-C5x cells, without rucaparib) 28.9% | viability ([4]; at 1.25 µM, OCI-P5x cells, with rucaparib 20 µM, 100% = cells with rucaparib alone) 73.8% | viability ([4]; at 1.25 µM, OCI-P5x cells, without rucaparib) 13.7% | viability ([4]; at 5 µM, OCI-C5x cells, with rucaparib 10 µM, 100% = cells with rucaparib alone) 40.7% | viability ([4]; at 5 µM, OCI-C5x cells, without rucaparib) 26.6% | viability ([4]; at 5 µM, OCI-P5x cells, with rucaparib 20 µM, 100% = cells with rucaparib alone) 74.1% | viability ([4]; at 5 µM, OCI-P5x cells, without rucaparib) 14.5%

Cc1cccc(CC(=O)N2CCc3c2ccc(-c2cn(C)c4ncnc(N)c24)c3F)n1
-0.298: z-score [3, 12]
active: AC50 [1] 10.5 µM
0.997: fold change [2, 8]
7830: cell count [2, 9]
5660: cell count [2, 10]
inactive: fold change [2, 7] 1.38 | z-score [3, 11] -0.412

COc1cc2nccc(Oc3ccc(NC(=O)c4cn(C(C)C)c(=O)n(-c5ccc(F)cc5)c4=O)cc3F)c2cc1OC
inactive: outcome [5] | outcome [6]

COc1ccc2c(c1)C(c1ccc(F)cc1)=C(CN1CCCC1)CO2
inactive: outcome [5] | outcome [6]
